Data from the supplement of paper PMC9694430.
Where a name gives a salt, the structure may show the parent alone.

Assays:
Assay in all cases: thermal shift delta Tm vs DMSO control; higher = stronger stabilization (binding)
Conditions in all cases: 12.5 µM; protein concentration 2 µM
[1] = test system: LOC_OS02G45750-cb003
In short: (§1)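 Compounds dissolved in DMSO were added to purified rice kinase domain constructs, which had been expressed in E. coli, for differential scanning fluorimetry. Each well held 19.5 μl of 2 μM kinase in 100 mM potassium phosphate pH 7.5, 150 mM NaCl, 10% glycerol and 5 × SYPRO Orange. Fluorescence was followed from 25°C to 95°C at a rate of 0.05°C/s. Shifts in Boltzmann-fitted melting temperature are triplicate means relative to DMSO-only protein.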

[2] = test system: LOC_OS02G54510-cb004
In short: as §1

[3] = test system: LOC_OS03G04050-cb001
In short: as §1

[4] = test system: LOC_OS03G12390-cb001
In short: as §1

[5] = test system: LOC_OS03G27990-cb004
In short: as §1

[6] = test system: LOC_OS03G50450-cb001
In short: as §1

[7] = test system: LOC_OS03G50810-cb003
In short: as §1

[8] = test system: LOC_OS04G35114-cb001
In short: as §1

[9] = test system: T1, LOC_OS04G38480-cb003
T1 sequence (whole entry): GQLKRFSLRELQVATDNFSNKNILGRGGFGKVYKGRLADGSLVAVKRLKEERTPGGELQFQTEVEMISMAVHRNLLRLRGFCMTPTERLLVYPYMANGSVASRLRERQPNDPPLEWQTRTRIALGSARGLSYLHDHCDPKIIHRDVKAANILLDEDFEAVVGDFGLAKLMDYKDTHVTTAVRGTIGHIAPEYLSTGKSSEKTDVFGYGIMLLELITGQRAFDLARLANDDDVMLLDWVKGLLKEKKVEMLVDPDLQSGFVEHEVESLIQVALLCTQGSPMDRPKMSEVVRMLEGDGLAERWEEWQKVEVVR
In short: as §1

[10] = test system: T2, LOC_OS04G41100-cb001
T2 sequence (whole entry): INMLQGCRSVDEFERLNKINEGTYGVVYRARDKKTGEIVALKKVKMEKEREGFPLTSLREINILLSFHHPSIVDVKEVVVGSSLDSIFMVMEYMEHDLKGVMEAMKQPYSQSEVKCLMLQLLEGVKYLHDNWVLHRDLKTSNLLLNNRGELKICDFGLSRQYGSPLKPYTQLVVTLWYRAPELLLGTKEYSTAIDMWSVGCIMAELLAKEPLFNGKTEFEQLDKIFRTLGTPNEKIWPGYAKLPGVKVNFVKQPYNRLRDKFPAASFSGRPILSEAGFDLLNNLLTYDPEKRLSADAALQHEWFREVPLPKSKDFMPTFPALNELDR
In short: as §1

[11] = test system: LOC_OS04G57630-cb004
In short: as §1

[12] = test system: LOC_OS05G07850-cb002
In short: as §1

[13] = test system: LOC_OS05G16824-cb004
In short: as §1

[14] = test system: LOC_OS05G28520-cb001
In short: as §1

[15] = test system: LOC_OS05G30820-cb001
In short: as §1

[16] = test system: LOC_OS05G43570-cb004
In short: as §1

[17] = test system: LOC_OS06G16330-cb003
In short: as §1

[18] = test system: T3, LOC_OS06G22820-cb001
T3 sequence (whole entry): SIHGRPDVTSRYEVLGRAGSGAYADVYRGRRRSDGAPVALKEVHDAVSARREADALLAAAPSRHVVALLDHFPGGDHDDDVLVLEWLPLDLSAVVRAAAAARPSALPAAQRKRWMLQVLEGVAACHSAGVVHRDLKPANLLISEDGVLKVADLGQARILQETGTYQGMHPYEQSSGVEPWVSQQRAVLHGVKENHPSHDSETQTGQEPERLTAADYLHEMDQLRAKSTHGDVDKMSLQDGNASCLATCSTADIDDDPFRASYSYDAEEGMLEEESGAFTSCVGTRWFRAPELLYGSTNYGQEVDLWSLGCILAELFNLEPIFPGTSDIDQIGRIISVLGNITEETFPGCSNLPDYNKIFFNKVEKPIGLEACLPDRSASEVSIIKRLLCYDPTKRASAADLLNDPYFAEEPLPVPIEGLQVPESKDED
In short: as §1

[19] = test system: LOC_OS07G06570-cb004
In short: as §1

[20] = test system: LOC_OS07G07230-cb001
In short: as §1

Sequence of LOC_OS06G16330-cb003 (as listed by the source): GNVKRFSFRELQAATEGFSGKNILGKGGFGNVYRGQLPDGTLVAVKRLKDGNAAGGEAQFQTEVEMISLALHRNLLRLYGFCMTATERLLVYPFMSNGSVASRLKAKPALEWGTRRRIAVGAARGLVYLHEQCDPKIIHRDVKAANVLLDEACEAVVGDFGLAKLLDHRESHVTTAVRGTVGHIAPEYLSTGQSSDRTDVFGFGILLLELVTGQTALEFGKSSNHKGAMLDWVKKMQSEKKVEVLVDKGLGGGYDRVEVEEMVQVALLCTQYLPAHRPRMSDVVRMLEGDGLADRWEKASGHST

Compound	thermal shift delta Tm [1] [°C]	thermal shift delta Tm [2] [°C]	thermal shift delta Tm [3] [°C]	thermal shift delta Tm [4] [°C]	thermal shift delta Tm [5] [°C]	thermal shift delta Tm [6] [°C]	thermal shift delta Tm [7] [°C]	thermal shift delta Tm [8] [°C]	thermal shift delta Tm [9] [°C]	thermal shift delta Tm [10] [°C]	thermal shift delta Tm [11] [°C]	thermal shift delta Tm [12] [°C]	thermal shift delta Tm [13] [°C]	thermal shift delta Tm [14] [°C]	thermal shift delta Tm [15] [°C]	thermal shift delta Tm [16] [°C]	thermal shift delta Tm [17] [°C]	thermal shift delta Tm [18] [°C]	thermal shift delta Tm [19] [°C]	thermal shift delta Tm [20] [°C]
N#Cc1c(Oc2ccc(F)c(NC(=O)Cc3cccc(C(F)(F)F)c3)c2)ccc2nc(NC(=O)C3CC3)sc12	1.08	0.54	0.5	0.15	0.31	0.4	0.5	0.45	1.92	0.42	0.09	0.32	-2.82	0.59	0.49	0.4	0.5	0.74	1.21	0.32
CCNC(=O)Nc1ccc(-c2nc(N3CCOC[C@@H]3C)c3c(n2)C(C)(C)S(=O)(=O)C3)cc1	0.42	0.08	0.36	0.06	0.16	0.41	0.16	0.29	1.39	0.2	-0.03	1.34	0.19	0.25	0.2	0.77	-0.15	0.67	1.9	0.66
CN(C)Cc1cccc(N=C(c2ccccc2)c2c(O)[nH]c3cc(C(=O)N(C)C)ccc23)c1	4.33	0.4	0.44	0.66	1.19	0.55	2.45	5.85	0.55	0.45	0.46	5.73	3.8	-0.08	0.49	0.76	0.77	0.98	0.59	-0.37
C[C@H]1CNCCCN1S(=O)(=O)c1cccc2cncc(F)c12 [Ripasudil (K-115) hydrochloride dihydrate]	0.9	-0.02	0.39	0.39	0.16	0.22	0.68	0.3	1.26	0.24	0.43	3.53	-0.98	0.51	0.26	0.76	0.41	0.46	0.19	0.2
CC(C)n1nc(-c2ccc3oc(N)nc3c2)c2c(N)ncnc21	6.62	0.93	0.38	0.67	1.24	0.47	0.61	5.42	0.87	0.38	0.37	7.34	-0.35	0.63	0.45	0.24	2.84	0.75	1.22	0.29
c1cn2cc(-c3ccc4cn[nH]c4c3)nc(Nc3ccc(N4CCOCC4)cc3)c2n1 [Entospletinib (GS-9973)]	0.66	1.02	0.92	3.99	1.72	4.22	2.13	2.13	2.56	1.01	0.36	7.87	0.89	1.02	0.84	0.74	9.22	0.27	1.71	0.6
CCn1c(=O)c(-c2ccc(Cl)cc2Cl)cc2cnc(Nc3ccc(N4CCNCC4)c(F)c3)nc21	10.1	8.42	-0.88	4.85	10.7	0.54	6.99	11	3.17	2.82	4.17	10.6	6	2.8	0.68	0.35	6.75	0.87	1.3	4.1
O=C(NCc1cccc(O)c1)Nc1nc(-c2ccncc2)cs1	-1.72	0.56	1.15	0.54	1.06	0.51	0.05	1.65	0.86	0.95	1.08	3.27	-3.55	0.81	0.5	1.02	0.47	0.43	1.09	0.35
O=C1Cc2c([nH]c3ccc(Br)cc23)-c2ccccc2N1 [Kenpaullone]	6.87	1.11	0.51	5.47	2.21	0.9	2.26	4.7	2.14	2.07	2.67	7.41	3.07	1	2.18	1.21	2.59	0.96	-0.23	0.05
O=C1CCc2c(Oc3ccc4c(c3)[C@@H]3[C@H](O4)[C@H]3c3nc4cc(C(F)(F)F)ccc4[nH]3)ccnc2N1 [Lifirafenib (BGB-283)]	2.06	5.22	0.52	0.76	0.6	0.51	0.57	0.81	3.35	0.63	5.81	9.47	-0.92	0.64	0.42	1.09	2.37	1.16	1.23	-0.15
COc1cc2c(cc1OC)[C@@H]1C(=O)c3ccc4c(c3O[C@@H]1CO2)C=CC(C)(C)O4 [Deguelin]	0.46	-0.02	0.25	-0.38	0.07	0.4	0.24	0.63	1.39	0.34	0.18	-0.44	-0.75	-0.03	-0.19	0.47	-0.59	0.97	0.49	-0.57
COc1ccc(-c2ccc3c(N4CCOCC4)nc(N4C[C@@H](C)O[C@@H](C)C4)nc3n2)cc1CO	0.16	-0.13	-0.03	0.03	0.02	-0.08	-0.07	0.21	0.34	0.27	-0.55	-0.78	-3.16	0	0.48	0.2	-0.25	0.14	0.51	0.35
CNS(=O)(=O)Nc1nccc(Cc2c(C)c3ccc(Oc4ncccn4)cc3oc2=O)c1F	0.52	-0.03	0.37	0.7	0.15	0.4	0.57	-0.07	0.35	0.2	0.3	0.16	-1.72	0.32	0.47	0.49	0.47	0.62	1.63	0.51
Cn1ncc(Cl)c1-c1cc(C(=O)N[C@H](CN)Cc2ccc(F)c(F)c2)oc1Cl	1.04	-0.14	0.46	1.31	0.14	0.74	0.51	0.52	1.58	0.63	0.39	1.08	2.91	1.26	0.24	1.04	1.15	0.82	-0.35	-0.13
C=CC(=O)Nc1cccc(Oc2nc(Nc3ccc(N4CCN(C)CC4)cc3)nc3ccsc23)c1	1.44	0.64	0.99	1.24	1.38	1.3	1.96	2.13	2.26	0.71	1.01	8.37	2.38	2.64	1.14	1.26	3.14	0.83	2.96	1.41
COc1cc2c(N3CCN(C(=O)Nc4ccc(OC(C)C)cc4)CC3)ncnc2cc1OCCCN1CCCCC1 [Tandutinib (MLN518)]	1.37	0.74	0.9	0.38	0.28	0.42	0.95	1.58	1.79	0.92	2.05	1.44	0.72	0.2	0.16	0.41	-1.38	0.3	1.1	0.38
CN1CCN(c2ccc(C(=O)Nc3n[nH]c4ccc(Cc5cc(F)cc(F)c5)cc34)c(NC3CCOCC3)c2)CC1 [Entrectinib (RXDX-101)]	8.16	1.58	0.06	2.99	0.44	0.86	7.06	7.44	2.7	0.77	2.05	10.2	5.23	3.71	0.38	0.47	8.44	0.27	0.88	0.63
CCCS(=O)(=O)Nc1ccc(F)c(C(=O)c2c[nH]c3ncc(Cl)cc23)c1F	1.97	1.14	0.77	0.99	0.46	0.97	0.43	1.85	0.12	0.83	0.51	5.57	2.36	1.71	0.75	0.29	1.64	0.42	0.7	-0.02
CN(C)Cc1cccc(N/C(=C2\C(=O)Nc3cc(C(N)=O)ccc32)c2ccccc2)c1	1.35	0.37	0.38	3.49	3.05	0.35	1.47	3.48	0.38	0.47	0.27	5.34	2.95	0.22	0.46	0.7	0.53	0.79	1.03	0.16
CC(C)S(=O)(=O)c1ccc2nccc(Nc3ccc4scnc4c3)c2c1	1.88	0.89	0.51	0.9	0.22	0.37	0.61	2.38	2.44	0.32	2.51	3.36	4.91	0.25	-0.04	0.38	2.09	0.32	1.62	0.17
COc1cc(CCc2cc(NC(=O)c3ccc(N4CC(C)NC(C)C4)cc3)n[nH]2)cc(OC)c1 (stereo not given)	7.06	0.23	0.27	1.22	1.11	0.29	4.8	5.76	0.62	1.99	2.33	3.41	4.73	6.65	0.59	0.4	2.54	0.35	0	-0.08
C#Cc1cccc(Nc2ncnc3cc(OCCOC)c(OCCO)cc23)c1	3.92	0.67	0.26	2.39	0.08	0.13	0.83	6.33	1.21	0.13	0.14	8.23	0.76	-0.52	0.4	0.13	3.5	0.25	0.7	-0.14
Cc1ccc(F)c(NC(=O)Nc2ccc(-c3cccc4[nH]nc(N)c34)cc2)c1 [Linifanib (ABT-869)]	0.85	-0.22	0.3	3.38	1.2	0.4	0.8	2.54	0.22	1.77	0.74	4.63	1.86	0.75	0.85	0.9	3.55	0.6	0.72	0.93
CCN(CC)CCCC(C)Nc1ccnc2cc(Cl)ccc12 (stereo not given) [Chloroquine Phosphate]	0.61	0.18	0.45	0	0.19	0.25	0.19	0.59	2.48	0.64	0.53	0.78	-0.51	0.02	0.51	0.55	-3.04	0.22	0.72	0.52
CNC(=O)c1nn(C)c2c1C(C)(C)Cc1cnc(Nc3ccc(N4CCN(C)CC4)cc3)nc1-2	7.62	0.71	0.62	-0.14	1.08	0.91	4.16	7.06	1.96	0.65	3.76	6.76	7.67	4.23	0.45	0.22	4.37	0.43	0.26	0.04
